The record followed here is ChEMBL document CHEMBL1961873, “Compounds: GSK PKIS; Assays: Nanosyn kinase panel” (2012).

The target in experiment [1] is T1, Inhibitor of nuclear factor kappa-B kinase subunit epsilon (Homo sapiens) (UniProt Q14164).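 Note: reported values are averaged percent inhibition figures against human IKKε.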
T1 sequence (whole entry): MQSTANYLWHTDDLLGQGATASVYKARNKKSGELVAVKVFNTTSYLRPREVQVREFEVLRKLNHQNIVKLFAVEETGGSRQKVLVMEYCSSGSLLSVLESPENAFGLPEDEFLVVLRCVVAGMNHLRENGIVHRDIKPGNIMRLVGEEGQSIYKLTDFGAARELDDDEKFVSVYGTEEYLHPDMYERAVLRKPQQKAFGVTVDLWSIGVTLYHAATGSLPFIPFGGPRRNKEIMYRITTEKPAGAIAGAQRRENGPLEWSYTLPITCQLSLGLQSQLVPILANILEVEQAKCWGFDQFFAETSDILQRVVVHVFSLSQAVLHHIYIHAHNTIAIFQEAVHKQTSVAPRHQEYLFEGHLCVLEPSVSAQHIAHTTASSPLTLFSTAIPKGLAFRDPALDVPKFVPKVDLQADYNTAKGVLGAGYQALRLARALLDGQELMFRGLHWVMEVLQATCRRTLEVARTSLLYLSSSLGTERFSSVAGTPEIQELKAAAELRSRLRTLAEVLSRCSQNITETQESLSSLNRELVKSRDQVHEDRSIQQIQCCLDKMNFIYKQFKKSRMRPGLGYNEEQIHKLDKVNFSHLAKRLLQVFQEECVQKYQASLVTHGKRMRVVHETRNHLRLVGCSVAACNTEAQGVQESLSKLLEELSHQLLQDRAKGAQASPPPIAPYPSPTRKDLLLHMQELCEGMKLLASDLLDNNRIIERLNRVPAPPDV
As to conditions: at 1 µM.

Experiment [2] concerns the target T2, Serine/threonine-protein kinase Nek1 (Homo sapiens) (UniProt Q96PY6).
T2 sequence (whole entry): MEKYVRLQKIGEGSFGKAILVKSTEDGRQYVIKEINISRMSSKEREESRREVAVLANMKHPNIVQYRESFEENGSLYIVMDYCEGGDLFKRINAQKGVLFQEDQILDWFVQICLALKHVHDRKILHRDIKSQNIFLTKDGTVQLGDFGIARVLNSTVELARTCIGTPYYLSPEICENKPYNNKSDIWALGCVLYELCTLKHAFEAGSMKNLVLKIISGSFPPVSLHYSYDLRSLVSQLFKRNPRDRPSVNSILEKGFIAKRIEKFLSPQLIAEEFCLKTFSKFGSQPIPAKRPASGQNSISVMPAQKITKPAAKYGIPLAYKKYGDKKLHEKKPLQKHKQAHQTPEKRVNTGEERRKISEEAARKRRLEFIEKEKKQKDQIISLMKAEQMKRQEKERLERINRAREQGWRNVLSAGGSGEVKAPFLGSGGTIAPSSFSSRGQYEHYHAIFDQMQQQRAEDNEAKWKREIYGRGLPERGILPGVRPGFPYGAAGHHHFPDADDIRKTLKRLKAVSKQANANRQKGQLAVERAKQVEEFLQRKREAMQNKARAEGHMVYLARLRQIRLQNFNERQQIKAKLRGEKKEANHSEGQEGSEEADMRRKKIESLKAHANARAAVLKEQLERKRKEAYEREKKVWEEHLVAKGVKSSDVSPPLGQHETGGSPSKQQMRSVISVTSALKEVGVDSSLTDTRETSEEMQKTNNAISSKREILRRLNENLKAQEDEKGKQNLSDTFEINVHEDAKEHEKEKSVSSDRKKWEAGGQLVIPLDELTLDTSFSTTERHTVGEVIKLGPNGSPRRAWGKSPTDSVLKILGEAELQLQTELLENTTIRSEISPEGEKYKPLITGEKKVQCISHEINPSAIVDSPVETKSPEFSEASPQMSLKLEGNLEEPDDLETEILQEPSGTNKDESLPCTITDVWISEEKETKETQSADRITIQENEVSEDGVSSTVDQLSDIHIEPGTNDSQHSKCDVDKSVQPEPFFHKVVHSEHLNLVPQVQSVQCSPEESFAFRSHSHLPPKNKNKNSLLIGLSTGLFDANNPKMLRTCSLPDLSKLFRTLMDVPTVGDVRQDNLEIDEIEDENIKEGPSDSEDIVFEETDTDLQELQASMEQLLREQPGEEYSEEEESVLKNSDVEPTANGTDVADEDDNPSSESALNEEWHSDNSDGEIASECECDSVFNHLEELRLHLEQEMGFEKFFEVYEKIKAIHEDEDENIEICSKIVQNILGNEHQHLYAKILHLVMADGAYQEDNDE
As to conditions: at 0.1 µM.

Experiment [3] concerns the target T2, Serine/threonine-protein kinase Nek1 (Homo sapiens). To be noted: at 1 µM.
Experiment [4] concerns the target T3, Serine/threonine-protein kinase Nek2 (Homo sapiens) (UniProt P51955).
T3 sequence (whole entry): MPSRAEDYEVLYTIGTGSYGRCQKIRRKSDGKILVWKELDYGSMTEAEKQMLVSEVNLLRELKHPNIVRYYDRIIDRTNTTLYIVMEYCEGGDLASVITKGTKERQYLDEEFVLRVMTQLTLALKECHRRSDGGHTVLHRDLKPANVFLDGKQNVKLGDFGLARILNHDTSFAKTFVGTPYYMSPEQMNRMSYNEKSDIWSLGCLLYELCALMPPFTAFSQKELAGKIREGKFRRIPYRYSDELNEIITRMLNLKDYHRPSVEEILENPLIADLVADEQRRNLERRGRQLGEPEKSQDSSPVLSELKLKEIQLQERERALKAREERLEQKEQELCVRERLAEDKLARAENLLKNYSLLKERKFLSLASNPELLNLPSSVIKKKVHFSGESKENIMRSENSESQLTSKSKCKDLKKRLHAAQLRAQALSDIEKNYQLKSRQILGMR
To be noted: at 0.1 µM.

Experiment [5] deals with T3, Serine/threonine-protein kinase Nek2 (Homo sapiens). To be noted: at 1 µM.
The target of experiment [6] is Serine/threonine-protein kinase Nek6 (Homo sapiens) (UniProt Q9HC98). To be noted: at 0.1 µM.
Experiment [7] has the same target. As to conditions: at 1 µM.
In experiment [8] the target is Serine/threonine-protein kinase Nek7 (Homo sapiens) (UniProt Q8TDX7). As to conditions: at 0.1 µM.
Experiment [9] shares this target. To be noted: at 1 µM.
In experiment [10] the target is T4, Serine/threonine-protein kinase Nek9 (Homo sapiens) (UniProt Q8TD19).
T4 sequence (whole entry): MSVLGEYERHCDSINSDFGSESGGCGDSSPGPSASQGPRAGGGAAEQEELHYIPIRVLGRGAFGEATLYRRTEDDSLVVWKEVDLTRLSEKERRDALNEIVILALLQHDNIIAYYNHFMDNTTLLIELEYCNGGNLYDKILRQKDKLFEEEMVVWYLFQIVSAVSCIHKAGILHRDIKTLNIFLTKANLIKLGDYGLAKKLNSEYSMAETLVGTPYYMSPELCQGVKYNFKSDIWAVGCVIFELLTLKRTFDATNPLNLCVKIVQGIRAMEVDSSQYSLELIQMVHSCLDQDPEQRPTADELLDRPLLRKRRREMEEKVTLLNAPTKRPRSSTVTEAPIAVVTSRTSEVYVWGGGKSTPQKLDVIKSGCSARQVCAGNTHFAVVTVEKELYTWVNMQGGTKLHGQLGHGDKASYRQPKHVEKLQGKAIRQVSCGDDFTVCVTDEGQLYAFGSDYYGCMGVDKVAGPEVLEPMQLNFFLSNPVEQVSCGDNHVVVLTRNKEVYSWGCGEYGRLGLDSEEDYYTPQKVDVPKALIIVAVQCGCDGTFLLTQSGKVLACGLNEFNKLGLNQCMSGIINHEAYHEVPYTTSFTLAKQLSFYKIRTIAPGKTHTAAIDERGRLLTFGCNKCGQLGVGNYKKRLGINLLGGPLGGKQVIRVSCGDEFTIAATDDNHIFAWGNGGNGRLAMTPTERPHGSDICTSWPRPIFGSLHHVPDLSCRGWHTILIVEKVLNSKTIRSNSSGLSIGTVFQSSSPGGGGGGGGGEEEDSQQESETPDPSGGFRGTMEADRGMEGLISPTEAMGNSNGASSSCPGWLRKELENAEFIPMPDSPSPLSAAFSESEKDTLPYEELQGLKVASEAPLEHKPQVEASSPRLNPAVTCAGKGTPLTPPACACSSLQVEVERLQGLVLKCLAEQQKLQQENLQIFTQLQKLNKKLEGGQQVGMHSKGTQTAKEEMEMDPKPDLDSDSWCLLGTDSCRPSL
As to conditions: at 0.1 µM.

Experiment [11] has as its target T4, Serine/threonine-protein kinase Nek9 (Homo sapiens). To be noted: at 1 µM.
The target of experiment [12] is Serine/threonine-protein kinase PLK1 (Homo sapiens) (UniProt P53350). To be noted: at 0.1 µM.
Experiment [13] shares this target. To be noted: at 1 µM.
In experiment [14] the target is T5, Dual specificity protein kinase TTK (Homo sapiens) (UniProt P33981).
T5 sequence (whole entry): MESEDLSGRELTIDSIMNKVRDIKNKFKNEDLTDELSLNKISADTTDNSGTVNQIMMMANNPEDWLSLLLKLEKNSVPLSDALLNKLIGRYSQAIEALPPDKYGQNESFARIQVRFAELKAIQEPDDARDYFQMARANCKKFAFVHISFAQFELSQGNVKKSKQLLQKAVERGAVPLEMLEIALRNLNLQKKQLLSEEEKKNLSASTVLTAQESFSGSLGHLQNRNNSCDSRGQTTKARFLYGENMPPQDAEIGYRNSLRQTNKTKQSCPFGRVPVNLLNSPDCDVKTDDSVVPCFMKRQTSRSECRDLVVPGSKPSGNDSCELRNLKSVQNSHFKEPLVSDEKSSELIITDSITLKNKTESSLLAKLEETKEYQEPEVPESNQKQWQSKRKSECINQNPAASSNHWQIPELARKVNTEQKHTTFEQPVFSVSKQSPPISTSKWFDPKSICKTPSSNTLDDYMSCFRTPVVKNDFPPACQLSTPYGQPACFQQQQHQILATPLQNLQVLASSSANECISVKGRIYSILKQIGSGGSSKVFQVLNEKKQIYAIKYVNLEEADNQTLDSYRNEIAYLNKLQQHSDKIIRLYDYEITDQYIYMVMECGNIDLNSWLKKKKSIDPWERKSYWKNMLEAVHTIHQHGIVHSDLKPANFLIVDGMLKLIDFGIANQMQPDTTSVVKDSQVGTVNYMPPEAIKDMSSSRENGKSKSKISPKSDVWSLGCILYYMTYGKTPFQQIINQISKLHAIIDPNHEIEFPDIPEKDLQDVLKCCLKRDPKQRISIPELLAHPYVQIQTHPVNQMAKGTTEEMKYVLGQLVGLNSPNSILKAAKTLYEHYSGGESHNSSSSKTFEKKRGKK
To be noted: at 0.1 µM.

For experiment [15], the system named is T6, Receptor-type tyrosine-protein kinase FLT3 (Homo sapiens), P36888 [D835Y].
T6 sequence (whole entry): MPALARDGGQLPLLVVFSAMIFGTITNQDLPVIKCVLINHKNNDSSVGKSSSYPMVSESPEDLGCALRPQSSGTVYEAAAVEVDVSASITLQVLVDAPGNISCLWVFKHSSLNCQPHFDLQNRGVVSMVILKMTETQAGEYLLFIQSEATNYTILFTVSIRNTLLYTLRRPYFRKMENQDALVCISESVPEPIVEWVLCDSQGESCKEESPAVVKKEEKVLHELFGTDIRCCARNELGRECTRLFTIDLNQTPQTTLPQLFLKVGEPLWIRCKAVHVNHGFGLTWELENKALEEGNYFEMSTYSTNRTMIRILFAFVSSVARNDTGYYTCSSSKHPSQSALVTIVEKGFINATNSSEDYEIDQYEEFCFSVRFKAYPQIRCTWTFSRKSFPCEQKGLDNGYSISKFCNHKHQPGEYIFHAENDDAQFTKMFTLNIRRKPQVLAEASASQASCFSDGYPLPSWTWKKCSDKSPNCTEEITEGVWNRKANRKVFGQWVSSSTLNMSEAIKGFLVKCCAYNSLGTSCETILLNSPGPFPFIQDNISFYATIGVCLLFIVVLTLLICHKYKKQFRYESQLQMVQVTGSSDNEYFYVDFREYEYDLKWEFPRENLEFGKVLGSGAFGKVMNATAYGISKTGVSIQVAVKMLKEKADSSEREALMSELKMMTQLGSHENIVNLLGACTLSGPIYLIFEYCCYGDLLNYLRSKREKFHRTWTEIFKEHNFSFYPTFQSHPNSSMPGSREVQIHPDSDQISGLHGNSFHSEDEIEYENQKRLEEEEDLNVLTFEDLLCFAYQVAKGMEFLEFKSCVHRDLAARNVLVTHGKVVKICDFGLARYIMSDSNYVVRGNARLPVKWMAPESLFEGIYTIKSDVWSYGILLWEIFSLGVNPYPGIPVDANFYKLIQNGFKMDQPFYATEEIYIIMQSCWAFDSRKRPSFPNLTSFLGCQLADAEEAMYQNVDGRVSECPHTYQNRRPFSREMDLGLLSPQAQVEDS
To be noted: at 1 µM.

In experiment [16] the target is Vascular endothelial growth factor receptor 3 (Homo sapiens) (UniProt P35916). As to conditions: at 0.1 µM.
The target is the same in experiment [17]. To be noted: at 1 µM.
In experiment [18] the target is Macrophage colony-stimulating factor 1 receptor (Homo sapiens) (UniProt P07333). To be noted: at 0.1 µM.
For experiment [19] the target is unchanged. As to conditions: at 1 µM.
Experiment [20] concerns the target Tyrosine-protein kinase Fyn (Homo sapiens) (UniProt P06241). As to conditions: at 0.1 µM.

Vascular endothelial growth factor receptor 3 (Homo sapiens), sequence (P35916 whole entry): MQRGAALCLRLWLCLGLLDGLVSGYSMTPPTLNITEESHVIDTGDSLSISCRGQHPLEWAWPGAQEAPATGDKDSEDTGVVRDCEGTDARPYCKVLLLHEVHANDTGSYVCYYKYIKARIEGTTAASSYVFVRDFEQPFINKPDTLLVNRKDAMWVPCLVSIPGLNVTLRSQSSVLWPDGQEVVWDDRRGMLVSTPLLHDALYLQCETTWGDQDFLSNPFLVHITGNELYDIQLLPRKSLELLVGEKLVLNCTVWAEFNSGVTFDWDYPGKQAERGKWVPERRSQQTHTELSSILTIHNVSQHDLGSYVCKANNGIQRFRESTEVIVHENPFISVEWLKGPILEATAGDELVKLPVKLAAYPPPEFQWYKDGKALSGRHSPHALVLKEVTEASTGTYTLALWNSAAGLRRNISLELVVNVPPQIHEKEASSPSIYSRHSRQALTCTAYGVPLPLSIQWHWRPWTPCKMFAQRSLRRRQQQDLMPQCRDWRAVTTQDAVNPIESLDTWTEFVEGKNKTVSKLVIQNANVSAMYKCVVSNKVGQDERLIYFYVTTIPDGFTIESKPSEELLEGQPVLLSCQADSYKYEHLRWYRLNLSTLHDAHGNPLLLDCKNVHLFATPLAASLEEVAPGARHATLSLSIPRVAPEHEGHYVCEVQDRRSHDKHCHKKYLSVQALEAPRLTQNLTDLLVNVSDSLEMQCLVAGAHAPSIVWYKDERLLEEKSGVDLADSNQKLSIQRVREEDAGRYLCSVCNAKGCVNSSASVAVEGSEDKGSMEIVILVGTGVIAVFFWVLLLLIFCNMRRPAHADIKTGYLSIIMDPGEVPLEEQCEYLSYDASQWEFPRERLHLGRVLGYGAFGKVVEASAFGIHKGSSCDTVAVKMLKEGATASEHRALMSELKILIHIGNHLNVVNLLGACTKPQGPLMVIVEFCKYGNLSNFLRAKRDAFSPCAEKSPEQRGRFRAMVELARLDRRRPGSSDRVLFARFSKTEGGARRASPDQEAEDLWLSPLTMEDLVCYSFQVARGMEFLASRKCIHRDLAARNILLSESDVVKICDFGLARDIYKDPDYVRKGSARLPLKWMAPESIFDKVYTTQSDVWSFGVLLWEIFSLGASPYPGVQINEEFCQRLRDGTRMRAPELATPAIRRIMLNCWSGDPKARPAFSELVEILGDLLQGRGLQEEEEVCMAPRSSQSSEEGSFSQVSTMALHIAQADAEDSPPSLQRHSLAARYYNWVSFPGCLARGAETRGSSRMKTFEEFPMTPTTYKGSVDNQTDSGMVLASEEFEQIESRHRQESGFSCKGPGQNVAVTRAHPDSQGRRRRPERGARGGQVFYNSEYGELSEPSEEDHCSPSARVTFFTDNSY
Macrophage colony-stimulating factor 1 receptor (Homo sapiens), sequence (P07333 whole entry): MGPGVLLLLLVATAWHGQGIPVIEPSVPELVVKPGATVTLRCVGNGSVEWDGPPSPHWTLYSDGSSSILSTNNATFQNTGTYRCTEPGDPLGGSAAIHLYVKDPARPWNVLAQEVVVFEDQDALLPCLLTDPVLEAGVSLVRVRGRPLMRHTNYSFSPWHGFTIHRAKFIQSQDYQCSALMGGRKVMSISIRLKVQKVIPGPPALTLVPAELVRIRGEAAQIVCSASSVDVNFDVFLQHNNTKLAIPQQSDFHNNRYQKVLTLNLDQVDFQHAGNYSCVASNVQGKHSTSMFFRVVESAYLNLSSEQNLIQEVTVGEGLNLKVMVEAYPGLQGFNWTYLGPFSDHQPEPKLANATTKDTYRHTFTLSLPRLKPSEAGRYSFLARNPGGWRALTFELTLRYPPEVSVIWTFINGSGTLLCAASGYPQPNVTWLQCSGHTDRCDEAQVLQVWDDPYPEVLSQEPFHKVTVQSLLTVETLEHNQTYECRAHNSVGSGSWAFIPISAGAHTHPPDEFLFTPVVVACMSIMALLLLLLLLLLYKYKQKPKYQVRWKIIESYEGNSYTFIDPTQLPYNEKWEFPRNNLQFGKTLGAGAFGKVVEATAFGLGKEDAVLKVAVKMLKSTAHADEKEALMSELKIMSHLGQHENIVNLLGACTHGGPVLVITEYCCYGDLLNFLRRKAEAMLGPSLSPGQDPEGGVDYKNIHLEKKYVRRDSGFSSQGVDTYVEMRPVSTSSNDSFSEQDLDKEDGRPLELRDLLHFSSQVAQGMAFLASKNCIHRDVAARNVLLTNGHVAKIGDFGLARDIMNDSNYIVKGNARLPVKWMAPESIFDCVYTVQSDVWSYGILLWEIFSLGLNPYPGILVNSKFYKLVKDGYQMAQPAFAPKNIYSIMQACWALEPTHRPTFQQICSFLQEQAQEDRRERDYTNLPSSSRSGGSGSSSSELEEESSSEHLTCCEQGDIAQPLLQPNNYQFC
Serine/threonine-protein kinase Nek6 (Homo sapiens), sequence (Q9HC98 whole entry): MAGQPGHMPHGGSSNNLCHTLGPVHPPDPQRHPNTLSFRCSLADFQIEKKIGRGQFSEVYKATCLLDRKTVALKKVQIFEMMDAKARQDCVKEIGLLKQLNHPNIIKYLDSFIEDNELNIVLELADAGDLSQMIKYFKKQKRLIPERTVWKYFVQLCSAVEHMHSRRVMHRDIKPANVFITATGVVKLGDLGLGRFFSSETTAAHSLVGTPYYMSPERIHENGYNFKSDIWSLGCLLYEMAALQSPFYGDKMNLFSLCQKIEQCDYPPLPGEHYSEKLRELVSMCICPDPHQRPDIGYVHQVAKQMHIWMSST
Serine/threonine-protein kinase Nek7 (Homo sapiens), sequence (Q8TDX7 whole entry, looked up): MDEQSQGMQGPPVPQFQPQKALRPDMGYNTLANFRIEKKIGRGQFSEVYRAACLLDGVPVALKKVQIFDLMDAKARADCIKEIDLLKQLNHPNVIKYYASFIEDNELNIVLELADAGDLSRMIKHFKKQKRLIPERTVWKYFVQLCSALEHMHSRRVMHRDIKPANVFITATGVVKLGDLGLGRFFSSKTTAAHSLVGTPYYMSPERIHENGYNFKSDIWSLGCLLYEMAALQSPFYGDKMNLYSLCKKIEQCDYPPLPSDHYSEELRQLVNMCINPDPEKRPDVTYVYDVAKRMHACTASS
Serine/threonine-protein kinase PLK1 (Homo sapiens), sequence (P53350 whole entry): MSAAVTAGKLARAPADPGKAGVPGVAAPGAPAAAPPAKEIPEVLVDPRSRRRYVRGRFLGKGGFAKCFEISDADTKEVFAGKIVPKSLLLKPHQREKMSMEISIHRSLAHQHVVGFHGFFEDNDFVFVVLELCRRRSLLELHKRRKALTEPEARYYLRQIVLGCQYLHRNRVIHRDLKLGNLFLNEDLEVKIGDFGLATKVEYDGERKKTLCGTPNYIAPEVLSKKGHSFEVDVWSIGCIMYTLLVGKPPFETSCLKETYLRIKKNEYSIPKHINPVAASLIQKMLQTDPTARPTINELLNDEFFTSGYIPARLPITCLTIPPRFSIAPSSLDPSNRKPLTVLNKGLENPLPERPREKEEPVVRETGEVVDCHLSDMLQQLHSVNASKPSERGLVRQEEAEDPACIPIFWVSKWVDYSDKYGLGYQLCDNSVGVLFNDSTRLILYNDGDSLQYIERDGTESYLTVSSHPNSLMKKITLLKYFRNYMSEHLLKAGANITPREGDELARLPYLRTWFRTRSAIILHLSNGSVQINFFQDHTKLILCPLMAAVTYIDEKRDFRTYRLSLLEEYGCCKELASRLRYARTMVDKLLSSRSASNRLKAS
Tyrosine-protein kinase Fyn (Homo sapiens), sequence (P06241 2-537 limits assumed): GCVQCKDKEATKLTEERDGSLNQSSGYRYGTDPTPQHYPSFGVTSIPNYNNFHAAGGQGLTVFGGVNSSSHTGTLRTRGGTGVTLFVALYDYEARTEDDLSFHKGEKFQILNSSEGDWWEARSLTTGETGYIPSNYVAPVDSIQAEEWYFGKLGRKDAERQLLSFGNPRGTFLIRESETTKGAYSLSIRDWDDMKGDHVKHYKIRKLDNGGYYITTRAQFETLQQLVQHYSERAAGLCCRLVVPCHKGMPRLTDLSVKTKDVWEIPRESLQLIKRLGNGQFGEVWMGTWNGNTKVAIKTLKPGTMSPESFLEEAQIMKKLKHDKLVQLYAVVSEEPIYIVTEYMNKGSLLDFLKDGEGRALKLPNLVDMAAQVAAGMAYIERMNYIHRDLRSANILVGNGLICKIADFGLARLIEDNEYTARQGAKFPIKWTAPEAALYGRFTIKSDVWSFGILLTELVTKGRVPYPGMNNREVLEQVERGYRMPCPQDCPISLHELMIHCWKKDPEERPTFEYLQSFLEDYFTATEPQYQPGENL

With `COc1cccc(/C=N/Nc2ncnc3c2cnn3-c2cccc(OC)c2)c1`, the inhibition in experiment [1] stood at 6.73%; in [2], 1.81%; in [3], 3.93%; in [4], 5.68%; in [5], 3.79%; in experiment [6], 1.07%. For the same compound, the inhibition came to 2.21% in experiment [7]; 3.9% in experiment [8]; 8.57% in [9]; 7.75% in [10]; 11.2% in experiment [11]; 5.9% in experiment [12]. The inhibition was 5.49% in [13]; 7.19% in experiment [14]; 7.24% in experiment [15]; 1.81% in experiment [16]; -0.55% in experiment [17]; 1.79% in [18]. The inhibition in experiment [19] amounted to 6.37%; in experiment [20] it was 2.39%.
As to `Cc1ccc(C(=O)NC2CCC2)cc1-c1ccc(C(=O)NCC2CC2)cc1`, the inhibition is 2.96% in experiment [1]; 0.93% in [2]; 3.06% in experiment [3]; 4.6% in experiment [4]; 3.71% in [5]; -0.33% in [6]. Moreover, the inhibition in [7] worked out at 1.33%; in [8] it was 3.14%; in experiment [9], 2.04%; in experiment [10], 4.75%; in [11] it was 5.58%; in experiment [12], 4.95%. The inhibition in experiment [13] was 2.15%; in experiment [14], 4.58%; in experiment [15], 8.02%; in experiment [16], 1.24%; in experiment [17] it was 1%; in experiment [18], -2.9%. The results for the inhibition in experiment [19] and in [20] were 4.65% and 0.98%, respectively.

One may read the inhibition as the relative decrease from the control value, in per cent.
